# Rows were chosen to be rich in hits. Some 0.47% of all compounds tested hit in one or more screens of this group.
# Mm-Cpn inhibitor = M. maripaludis TRiC chaperonin inhibition | purified Mm-Cpn ATPase, ADP Transcreener TR-FRET | Potency, µM (doses to about 76.9 µM), for the others: top-dose activity, negative = inhibition, actives largely listed as inhibitors | actives 0.031% (n = 330,000); also: potency is read from the fitted curve at half-maximal effect; % is scaled to controls: 0 for no effect and ±100 for the full control effect; nearly all actives have a fitted effect of over 80% in size
#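 ATP (10 uM final) was added to archaeal chaperonin (25 nM final) after 10 min exposure to test compound at 37°C; after 30 min further incubation, ADP was detected by competitive TR-FRET.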
# A-T KAP1 phos = potential ataxia-telangiectasia treatments restoring KAP-1 phosphorylation; actives 0.19% (n = 320,000); F2112 A-T fibroblasts, KAP-1 phosphorylation AlphaLISA; neocarzinostatin DNA damage 30 min before lysis; Potency, µM (titrated, usually from 57.5 µM), without a hit: at the top dose activation, usual class: activators; also: potency is read from the fitted curve at half-maximal effect; % of control where 0% means no effect; nearly all actives have a fitted effect of over 45% in size
#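 hTERT-immortalized A-T patient fibroblasts (F2112), 500 cells/well in OPTI-MEM, 1% FBS, got compounds for 60 min, then NCS for 30 min at 37C. Lysates were then assayed for phospho-KAP-1 by AlphaLISA (anti-pKAP1 donor, anti-KAP1 acceptor beads), 6 hr at 25C.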
# Anesthetic bind = candidate novel general anesthetic via apoferritin binding | P02791 | apoferritin/1-aminoanthracene competitive binding, fluorescence | Potency, µM (top dose mostly 77.5 µM), inactives show top-dose activity change, negative = displacement, actives largely listed as inhibitors | actives 0.074% (n = 350,000); also: potency is read from the fitted curve at half-maximal effect; % is scaled to controls: 0 for no effect and ±100 for the full control effect; nearly all actives have a fitted effect of over 20% in size
# Target sequence (P02791 2-175 limits assumed): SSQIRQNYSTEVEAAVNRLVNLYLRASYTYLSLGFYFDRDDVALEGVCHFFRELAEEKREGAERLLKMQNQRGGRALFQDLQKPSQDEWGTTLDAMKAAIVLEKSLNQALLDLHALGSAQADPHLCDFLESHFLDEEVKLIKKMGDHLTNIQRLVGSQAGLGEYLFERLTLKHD
#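 Horse-spleen apoferritin (10 uM) in 50% saturated 1-aminoanthracene in PBS was incubated 10 min at room temperature with compound. Fluorescence (ex 380, em 535 nm) was normalized to free and bound 1-AMA, with concentration-response fitted by a four-parameter Hill equation.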
# CCT modulator = cytosolic chaperonin activity modulation; purified chaperonin ATPase assay, HTRF ADP detection, 30 min; activity change, % (no concentration beside the values), hits read low; actives 0.3% (n = 360,000); in the data active = activity change below about -30%; also: % is scaled to controls: 0 for no effect and ±100 for the full control effect
#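 ATPase activity: ADP formed was measured by HTRF Transcreener (665/615 nm ratio) after 30 min at 37 deg C with 10 uM ATP. Compounds screened at one 76 uM concentration against 40 or 20 nM TRiC in Tris pH 7.4/KCl/MgCl2/DTT buffer.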
# The depositor's hits bear a star; i = inactive; ? = inconclusive; / = no result shown; [ ] = remark or other dose. Unless noted, calls follow the shape of the dose curve; as a rule, active = well fitted curve in the direction sought with a large enough effect; inconclusive = small, poorly fitted or top-dose-only effect, or another doubt; inactive = no such curve, though single readings can be large; an effect the other way counts as inactive or inconclusive.
SMILES,Mm-Cpn inhibitor,A-T KAP1 phos,Anesthetic bind,CCT modulator
O=C(Nc1nc2c(s1)CCCC2)c1cccc(S(=O)(=O)N2CCCc3ccccc32)c1,?,0%,-6%,2
O=S(=O)(NCCC1=CCCCC1)c1cccc2nsnc12,2%,/,8.9µM*,0
N#CC1(NC(=O)COc2cccnc2[N+](=O)[O-])CCCCC1,2%,11%,/,-38*
CN(C)c1ccc(N/C=C/C(=O)C(C)(C)C)cc1,22µM*,-11%,?,-3
Cc1ccccc1CNC(=O)c1ccc2nc(C(C)C)oc2c1,/,/,-4%,/
CN(CC(=O)Nc1ccc(Cl)cc1)Cc1cc(=O)n2ccsc2n1,-1%,0%,-9%,2
NS(=O)(=O)c1ccc(CNS(=O)(=O)c2cc(Cl)ccc2Cl)cc1,2%,15%,3%,-38*
CN(C)c1ccc(NC(=O)C2C3C=CC(C3)C2C(=O)O)cc1 (stereo unspecified),25µM*,7%,-21%,-2
COc1ccc(OC)c2sc(N3CCN(C(=O)C(C)(C)C)CC3)nc12,/,/,-8%,/
Cc1ccc(NC(=O)CN(C)Cc2cc(=O)n3ccsc3n2)cc1,-1%,13µM*,-10%,-4
CN1OC2C(=O)N(c3ccccc3)C(=O)C2C1c1ccc(F)cc1 (stereo unspecified),-1%,2%,32µM*,-1
O=S(=O)(Nc1ccc2c(c1)CCC2)c1cccs1,0%,8%,11µM*,-3
COc1ccc2c(C(=O)NCCCCO)c(-c3ccc(S(C)(=O)=O)cc3)sc2c1,-15%,7%,/,-2
CC(C)c1ccc(NC(=O)CN2C(=O)CCc3cc(S(=O)(=O)N4CCOCC4)ccc32)cc1,/,/,-17%,/
CCCCCOC(=O)Nc1ccc(S(=O)(=O)Nc2cccc([N+](=O)[O-])c2)cc1,0%,-3%,?,-53*
COc1ccc(C(=O)NCc2nnc(SCC(=O)c3ccccc3)n2C)cc1,0%,2%,-8%,-2
Cc1cc2oc(=O)cc(CN3CCN(c4ccccc4)CC3)c2cc1Cl,/,/,/,0
CCCCC1S/C(=N/N=C/c2ccco2)NC1=O (stereo unspecified),1%,-7%,4%,-42*
CCN(C[C@H]1N[C@@](C)(C(=O)OC)[C@H]2C(=O)N(Cc3ccccc3)C(=O)[C@@H]12)C(=O)c1ccc(F)cc1,-1%,3%,/,-34*
COC(=O)NC(/C(C(=O)OC)=C(\C)NCc1ccccc1)c1ccc(F)cc1 (stereo unspecified),/,/,11%[15.3 µM],/
CCOC(=O)C1CCN(c2nc(-c3ccc(Br)cc3)cs2)CC1,1%,/,/,/
O=C(O)Cn1nc(-c2ccccc2)ccc1=O,2%,17%,0%,3
CCOn1c(=O)c(=O)n(OCc2ccccc2)c2ccccc21,-2%,-1%,3%,-1
COc1ccc2cc(C3(C)NC(=O)N(CC(=O)NCC(F)(F)F)C3=O)ccc2c1 (stereo unspecified),1%,3%,-8%,-33*
CSc1nc2ccccc2nc1N(C)S(=O)(=O)c1ccc(C)cc1,-11%,1.1µM*,-12%,1
SMILES,Mm-Cpn inhibitor,A-T KAP1 phos,Anesthetic bind,CCT modulator
C=C[C@H]1CN2CC[C@@H]1C[C@H]2[C@@H](O)c1ccnc2ccc(OC)cc12,/,/,-4%[29.3 µM],/
O=C(O)CC1NC(=S)N(c2ccccc2)C1=O (stereo unspecified),1%,2%,-3%,-3
CC(C)C(NC(=O)c1ccccc1)C(=O)OCC(=O)N1CCCCC1 (stereo unspecified),-1%,-6%,/,-40*
O=C(COCc1cc(-c2cccs2)on1)NCc1cccc(Cl)c1,/,/,134%,/
S=C(NN=Cc1ccccn1)N(Cc1ccccn1)Cc1ccccn1,/,/,/,-43*
CC(C)c1nnc(NC(=O)CCC(=O)N2CCN(Cc3ccccc3)CC2)s1,-1%,9%,-15%,-43*
COCCNC(=O)c1c(N)n(-c2cccc(C)c2)c2nc3ccccc3nc12,-4%,3.5µM*,704%,0
COc1ccc(NC(=O)CC2C(=O)NCCN2C(=O)c2ccc(N(C)C)cc2)cc1 (stereo unspecified),1%,0%,6%,-50*
C=CCc1ccc(OCC(O)CN2CCCCC2)c(OC)c1 (stereo unspecified),-1%,12%,-10%,1
Cc1ccc(C)c(NS(=O)(=O)c2ccc3oc(=O)ccc3c2)c1,-2%,3%,0%,1
COc1ccc(OC)c(NC(=O)NNC(=O)c2cc3occc3[nH]2)c1,2%,-6%,0%,-68*
O=C1c2ccccc2C(O)N1c1ccccc1 (stereo unspecified),-4%,0%,0%,1
Fc1ccc(N2N=C(c3cccs3)CC2c2ccccc2)cc1 (stereo unspecified),-2%,22µM*,76%,3
Cc1nncn1-c1ccc(C(=O)Nc2cc(F)ccc2F)cc1,/,/,8%,/
COc1cc(O)c2c(c1)oc(=O)c1c3cc(O)c(O)cc3oc21,/,/,71%,/
CN(C)CCCOC(=O)c1ccccc1,2%,2%,-13%,4
CCN(CC)CCOC(=O)c1ccc([N+](=O)[O-])cc1,-2%,35µM*,12%,1
COc1ccc(NC(=O)c2cc3c(CO)cnc(C)c3oc2=Nc2cccc(C)c2)c(OC)c1,2%,6%,-10%,-37*

# Compound activity from PubChem.
